The text below walks through data of PubChem BioAssay AID524 (The Scripps Research Institute Molecular Screening Center, 2006).

One may read the inhibition as the relative decrease from the control value, in per cent.

Hit rate of the full screen: of about 65,000 compounds, about 95 (0.1%) were called active. The full list was thinned out, with actives kept by preference. Unmarked numbers belong to inactive results.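 How the source made its calls: active means inhibition above the screen-wide mean inhibition plus 3 SD (cut at about 21% in these data); inactive means the rest.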

The target of the assay is cAMP-dependent protein kinase catalytic subunit alpha (Homo sapiens) (UniProt P17612). The assay can be described thus: inhibitors of human PKA kinase activity, primary screen, biochemical, ATP-depletion luminescence, Kemptide substrate (AID 524). To be noted: PKA Kemptide phosphorylation, Kinase-Glo ATP luminescence; at 6 µM; hits give high values. (In general: In Kinase-Glo more light means more ATP remaining.)
With `COCCNC(=S)c1ccc(OC)cc1`, the inhibition was 5.8%. For `CC(=O)NC1CC2CCCC(C1)N2CC(=O)Nc1ccccc1` (stereo not given), the inhibition is 6%. On to `CN(C)S(=O)(=O)c1ccc(Oc2ccc(S(=O)(=O)N(C)C)cc2)cc1`, for which the inhibition is 9%. Next, `CCc1cccc2c3c([nH]c12)C(CC)(CC(=O)O)OCC3` (stereo not given): -6.8%. As for `COc1ccccc1CNC(=O)C1CCN(S(C)(=O)=O)CC1`, the figure is 4.6%; as for `CCOc1cc(/C=N/n2cnnc2)c(Br)cc1O`, 6.7%; as for `Cc1cc(C(=O)CC#N)c(C)n1CC(F)(F)F`, 6%. Take `Cc1ccc(-c2nc(COC(=O)c3c(C)noc3C)cs2)cc1`: the inhibition was 0.5%.

Consider `COc1ccc(C)c2sc(=NC(=O)c3ccc(C#N)cc3)n(C)c12`, for which the inhibition was 3.2%. For the compound `CCCOc1ccc(-c2nc(N)n[nH]2)cc1`, the inhibition is -2.2%. Turning to `CC1CCCCC1NC(=O)CSc1nnc(N)s1` (stereo not given), the inhibition was 5.7%.

For `COc1ccc2[nH]c(=O)c(CN(Cc3nnnn3CCc3ccccc3)CC3CCCO3)cc2c1` (stereo not given), the inhibition is -2.5%. As for `Cc1ccc(-n2nc3c(c2NC(=O)CCC2CCCCC2)CS(=O)C3)cc1` (stereo not given), the figure is -4.5%; as for `O=C(CSc1nnc(-c2ccccn2)n1-c1ccccc1)Nc1ccc2c(c1)OCO2`, 5.1%. For `CCCCn1c(SCC(=O)N2CCC(C(=O)OCC)CC2)nc2cc(S(N)(=O)=O)ccc21`, the inhibition is 2.4%.

As for `COc1ccc(OC)c2sc(NC(=O)C3COc4ccccc4O3)nc12` (stereo not given), the inhibition is 5.1%.

With `CCCCCN(C(=O)NC(=O)Nc1ccccc1OC)S(C)(=O)=O`, the inhibition is 8.1%. As for `Cc1ccc(Cc2cncc(O)c2)cc1S(=O)(=O)O`, the figure is -3.1%; as for `COc1ccc2[nH]c(=O)c(CN(CC3CCCO3)C(=O)Nc3ccccc3)cc2c1` (stereo not given), -4.5%. On to `O=C(Cn1nnc(-c2ccc(CN3CCOCC3)cc2)n1)NC1CCCCC1`, for which the inhibition was 10.1%.

Take `CCN(CC)CCN1C(=O)C(=O)/C(=C(/O)c2ccccc2)C1c1ccccc1F` (stereo not given): the inhibition was -5.4%.

Turning to `Nc1nc(SCCOc2ccccc2)n[nH]1`, the inhibition was 11.5%. On to `Cc1cccc(OCc2nnc(SCc3nc4cc(C(F)(F)F)ccc4c(=O)[nH]3)o2)c1`, for which the inhibition is 3.4%. As for `Cc1cc(C)cc(NC(=O)N2CCC(NC(=O)c3ccc(F)cc3)CC2)c1`, the figure is 5.9%; as for `CC(NC(=O)c1ccc(Cl)cc1)C(=O)N1CCCCC1` (stereo not given), 8.7%. Turning to `Cc1ccccc1-n1nnc2c(=O)oc3ccccc3c21`, the inhibition was 7.5%. Next, `N#Cc1nc(COc2ccc(Cl)cc2)oc1N1CCCC1`: -3%; `CCOc1ccc(NC(=O)N(CCC(C)C)C(C)c2ccco2)cc1` (stereo not given): 4.9%.

For `COc1ccc2c(CC(=O)Nc3nnc(C4CC4)s3)coc2c1`, the inhibition was 10.2%. For `CC(C)CNS(=O)(=O)c1ccc(OCC(=O)Nc2ccc3c(c2)OCO3)c(Cl)c1`, the inhibition was 4.9%.

With `COC(=O)C(C)N(C#N)c1nc(C)nc(C)n1` (stereo not given), the inhibition was -1.3%. Regarding `O=C(O)Cc1ccc(NC(=O)C2CCCCC2C(=O)O)cc1` (stereo not given), the inhibition was 9.2%. With `CCCC(NC(=O)c1ccccc1)c1nc2ccccc2n1Cc1ccc(C(=O)OC)o1` (stereo not given), the inhibition was 9.3%. As for `C=CCNC(=O)C12CC3CC(C1)CC(C(=O)NCC=C)(C3)C2`, the figure is -3.4%. Next, `CN1CCc2c(sc3c2c(NCc2ccco2)nc2nnnn23)C1`: 4.3%; `CCCn1c(SCC(=O)Nc2c(C)cccc2C)nnc1C(C)C`: 4.9%. Next, `CCOc1ccc(NC(=O)CSc2nc3c(c(=O)n2-c2ccccc2OC)SCC3)cc1`: -2.3%. As to `Brc1cccc(-c2nnc3n2CCC3)c1`, the inhibition was 0.9%. As for `CC(C)C(=O)Nc1c(C(=O)c2ccc(F)cc2)oc2ccccc12`, the figure is 2.9%; as for `O=C(NCCC1=CCCCC1)C1CCN(Cc2cnn(-c3ccccc3)c2-n2cccc2)CC1`, 6.6%; as for `Cc1cccc(N2CCN(C(=O)C3CCN(S(=O)(=O)c4cnc[nH]4)CC3)CC2)c1C`, 9.6%. As for `O=S(=O)(NCc1cccnc1)c1ccc(Br)s1`, the figure is -2.9%.

Consider `CCCNS(=O)(=O)c1ccc2c(c1)CCCN2C(C)=O`, for which the inhibition was 9.1%. Regarding `CCn1c(=O)cc(OCC(=O)NCCCN2CCN(c3cccc(Cl)c3)CC2)c2ccccc21`, the inhibition is 9.2%. Next, `CC(=O)Nc1ccc(-c2cn3cccnc3n2)cc1`: 3.9%; `CC(=O)Nc1cc2ccc(OC(C)=O)cc2oc1=O`: 5.7%; `CCN1CCN(c2ncnc3c2oc2nc(C)c4c(c23)CC(C)(C)OC4)CC1`: 0.2%. For `CCCCNc1nc2c(c(=O)[nH]c(=O)n2C)n1CCOc1ccccc1`, the inhibition was -1.2%. Next, `Cc1nc(C)c(C(=O)Nc2cccc(C)c2C)o1`: -2.6%; `CCc1ccc(CCC(=O)Nc2ccc(S(N)(=O)=O)cc2)o1`: -0.9%; `CCOC(=O)c1ccc(N2C(=O)CC(Sc3nc(O)c(CC)c(=O)[nH]3)C2=O)cc1` (stereo not given): 7.3%. Regarding `COc1ccc(NC(=O)c2c(C)oc3c2CCCC3)cc1`, the inhibition is 4.6%. For `O=C(Cc1cccs1)N1CCCC(c2nc(-c3ccc(S(=O)(=O)N4CCCC4)cc3)no2)C1` (stereo not given), the inhibition is 8.4%.

Consider `Cc1noc(C)c1C(=O)OCC(=O)/C=C1\N(C)c2ccccc2C1(C)C`, for which the inhibition is 6.8%.

For `O=P(c1cccs1)(c1cccs1)c1cccs1`, the inhibition was 3.3%. Regarding `COC(=O)c1nc(NC(=O)c2ccc(Cl)cc2)n[nH]1`, the inhibition was 5%. In the case of `O=C(Oc1ccccc1)c1ccc2nccnc2c1`, the inhibition is 18.8%. As for `CCn1c(SCC(=O)Nc2cccc(F)c2)nnc1-c1cc2cc(Br)ccc2o1`, the inhibition was 10.1%. For `O=C(C1CC1)N1CCN=C1SCc1ccc(Cl)cc1`, the inhibition is 6.8%. Turning to `Cn1c(SCC(=O)Nc2cccc(NC(=O)c3cccs3)c2)nnc1-c1ccncc1`, the inhibition is 12.7%. As for `CN(C(=O)c1ccccn1)c1nnc(-c2ccccn2)s1`, the figure is -0.9%; as for `C=CCNc1nc(C)nc(OC)n1`, 4.4%; as for `CN(Cc1ccccc1)c1nc2c(c(=O)[nH]c(=O)n2C)n1CCSc1nc2ccccc2[nH]1`, 2.7%. For `Cc1ccc(S(=O)(=O)N2CCN(Cc3cccc(C)c3O)CC2)cc1`, the inhibition is 6.3%. As to `Cc1cc(C)cc(NC(=O)C2CCN(c3nc(C)cc(C)n3)CC2)c1`, the inhibition is 6.7%. Next, `CCCCCCOC(=O)NCC(O)c1ccccc1` (stereo not given): 3.5%; `Cc1cc(NC(=O)c2cccc(N3C(=O)CCC3=O)c2)no1`: -4%; `COC(=O)CCSc1nccn1Cc1ccccc1`: 1.3%. Turning to `N#C/C=C1\Sc2ccccc2C(=O)N1CC(=O)N1CCN(S(=O)(=O)c2ccccc2)CC1`, the inhibition is 6.8%.

For `COc1cccc(Nc2nnc(SCC(=O)N3CC(C)OC(C)C3)s2)c1` (stereo not given), the inhibition is 6%.

For `Fc1ccccc1OCCCCn1cncn1`, the inhibition is 2.8%.

With `CCC(=O)N1CCN=C1SCc1ccc(F)cc1`, the inhibition is 3.7%. In the case of `Cc1cc(C)c2nc(SCCC#N)nc(C)c2c1`, the inhibition was 5.1%.

As for `Cn1c(=NC(=O)CSCC(=O)N2CCOCC2)sc2ccccc21`, the inhibition was 7.1%.

Regarding `CC1(C)C2CCC1(C)C(OC(=O)CCn1ccnc1)C2` (stereo not given), the inhibition was 7.3%.
